According to the supplement of paper PMC11732987, “Enantioselective OTUD7B fragment discovery through chemoproteomics screening and high-throughput optimisation” (Communications Chemistry, 2025):

Assays:
Assay in all cases: log2 ratio of Biotin-Ahx-Ub-VS probe labelling (fragment/DMSO); higher = less target engagement (more negative = stronger competition), active = hit call of the paper (q ≤ 0.05, log2 ratio ≤ -1)
Details in all cases: compound concentration: 200 uM; treatment time: 3 h
[1] = target: USP34 (UniProt Q70CQ2)
In short: (§1)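 HEK293T lysate, 495 µg per sample in Tris/CHAPS/IGEPAL buffer with protease inhibitors, was treated in triplicate with fragment at 200 µM or vehicle for 3 h and then with Biotin-Ahx-Ub-VS at 0.5 µM final for 1 h. Labelled DUBs were NeutrAvidin-enriched, digested with LysC and trypsin, and run by diaPASEF LC-MS/MS. Spectronaut label-free quantities were global-median-normalised, and values are average log2 fragment/vehicle ratios by unpaired t-test on proteins with ≥2 unique peptides.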

[2] = target: T1, USP36 (UniProt Q9P275)
T1 sequence (whole entry): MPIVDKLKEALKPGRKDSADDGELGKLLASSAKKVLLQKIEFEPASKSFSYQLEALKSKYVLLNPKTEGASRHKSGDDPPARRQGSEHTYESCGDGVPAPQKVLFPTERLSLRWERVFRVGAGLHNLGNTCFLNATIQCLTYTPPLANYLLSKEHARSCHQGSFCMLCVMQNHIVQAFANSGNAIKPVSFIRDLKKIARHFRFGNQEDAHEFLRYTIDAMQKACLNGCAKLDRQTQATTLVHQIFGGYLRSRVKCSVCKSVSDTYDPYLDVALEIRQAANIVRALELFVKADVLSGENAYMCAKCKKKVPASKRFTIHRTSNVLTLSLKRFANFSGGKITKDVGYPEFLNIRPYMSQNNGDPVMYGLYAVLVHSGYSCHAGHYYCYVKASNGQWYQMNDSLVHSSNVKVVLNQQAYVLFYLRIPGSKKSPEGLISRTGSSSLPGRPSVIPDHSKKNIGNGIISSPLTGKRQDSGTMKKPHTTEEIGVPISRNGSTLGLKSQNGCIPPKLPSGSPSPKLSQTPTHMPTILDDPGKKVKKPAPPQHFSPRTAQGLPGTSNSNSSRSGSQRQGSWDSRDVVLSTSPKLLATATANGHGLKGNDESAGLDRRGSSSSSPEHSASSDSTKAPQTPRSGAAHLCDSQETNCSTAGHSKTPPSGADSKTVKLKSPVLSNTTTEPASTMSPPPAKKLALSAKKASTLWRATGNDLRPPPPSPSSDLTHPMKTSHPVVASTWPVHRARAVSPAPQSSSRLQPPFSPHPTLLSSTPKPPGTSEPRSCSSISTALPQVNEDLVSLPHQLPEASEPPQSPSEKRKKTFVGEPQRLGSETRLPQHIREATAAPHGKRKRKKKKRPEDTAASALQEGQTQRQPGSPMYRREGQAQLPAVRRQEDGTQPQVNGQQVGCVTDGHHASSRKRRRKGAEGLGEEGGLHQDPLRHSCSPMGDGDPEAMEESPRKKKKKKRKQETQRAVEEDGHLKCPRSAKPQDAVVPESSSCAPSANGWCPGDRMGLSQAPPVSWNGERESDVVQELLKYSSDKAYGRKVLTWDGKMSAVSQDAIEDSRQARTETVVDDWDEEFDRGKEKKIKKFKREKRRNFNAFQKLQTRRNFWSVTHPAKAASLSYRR
In short: as §1

[3] = target: T2, USP38 (UniProt Q8NB14)
T2 sequence (whole entry): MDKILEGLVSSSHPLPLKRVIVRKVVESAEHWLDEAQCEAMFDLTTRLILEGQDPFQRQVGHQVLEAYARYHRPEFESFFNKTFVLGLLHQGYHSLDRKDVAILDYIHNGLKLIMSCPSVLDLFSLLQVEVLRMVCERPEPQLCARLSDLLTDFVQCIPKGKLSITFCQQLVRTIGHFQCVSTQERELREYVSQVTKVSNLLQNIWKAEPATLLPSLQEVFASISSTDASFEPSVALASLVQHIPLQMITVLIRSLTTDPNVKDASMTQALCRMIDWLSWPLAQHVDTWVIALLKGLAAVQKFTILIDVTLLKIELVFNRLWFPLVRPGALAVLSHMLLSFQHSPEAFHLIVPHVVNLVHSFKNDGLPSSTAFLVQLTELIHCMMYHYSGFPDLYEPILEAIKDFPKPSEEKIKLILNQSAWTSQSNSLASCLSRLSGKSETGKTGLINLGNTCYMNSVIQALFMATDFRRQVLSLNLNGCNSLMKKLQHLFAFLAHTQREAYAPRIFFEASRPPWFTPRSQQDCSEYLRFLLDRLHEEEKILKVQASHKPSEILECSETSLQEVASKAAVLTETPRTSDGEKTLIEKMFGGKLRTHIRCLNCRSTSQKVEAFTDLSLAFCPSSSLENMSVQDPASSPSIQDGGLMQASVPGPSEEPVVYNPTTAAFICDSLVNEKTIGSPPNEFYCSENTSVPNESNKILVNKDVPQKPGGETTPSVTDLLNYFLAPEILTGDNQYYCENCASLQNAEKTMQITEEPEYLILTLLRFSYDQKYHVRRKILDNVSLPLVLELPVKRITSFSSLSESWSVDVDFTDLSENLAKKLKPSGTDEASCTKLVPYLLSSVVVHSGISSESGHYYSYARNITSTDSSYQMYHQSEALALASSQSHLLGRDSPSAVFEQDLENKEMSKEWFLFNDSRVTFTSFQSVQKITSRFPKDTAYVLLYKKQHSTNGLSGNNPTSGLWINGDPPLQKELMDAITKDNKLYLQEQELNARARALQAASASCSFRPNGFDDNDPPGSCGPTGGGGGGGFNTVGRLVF
In short: as §1

[4] = target: T3, USP39 (UniProt Q53GS9)
T3 sequence (whole entry): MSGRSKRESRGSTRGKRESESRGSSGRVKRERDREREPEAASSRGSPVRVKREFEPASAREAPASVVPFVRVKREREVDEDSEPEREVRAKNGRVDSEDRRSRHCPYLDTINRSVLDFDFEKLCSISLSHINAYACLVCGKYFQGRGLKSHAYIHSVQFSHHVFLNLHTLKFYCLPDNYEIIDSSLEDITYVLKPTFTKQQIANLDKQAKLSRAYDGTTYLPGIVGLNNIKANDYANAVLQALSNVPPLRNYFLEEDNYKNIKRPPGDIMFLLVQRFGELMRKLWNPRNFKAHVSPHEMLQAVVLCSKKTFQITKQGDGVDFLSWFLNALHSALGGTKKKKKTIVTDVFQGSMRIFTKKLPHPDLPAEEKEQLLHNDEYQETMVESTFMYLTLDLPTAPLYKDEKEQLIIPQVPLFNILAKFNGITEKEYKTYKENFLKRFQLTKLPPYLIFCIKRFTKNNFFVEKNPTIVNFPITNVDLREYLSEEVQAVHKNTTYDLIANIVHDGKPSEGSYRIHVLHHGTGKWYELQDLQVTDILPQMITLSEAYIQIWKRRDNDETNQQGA
In short: as §1

[5] = target: T4, USP4 (UniProt Q13107)
T4 sequence (whole entry): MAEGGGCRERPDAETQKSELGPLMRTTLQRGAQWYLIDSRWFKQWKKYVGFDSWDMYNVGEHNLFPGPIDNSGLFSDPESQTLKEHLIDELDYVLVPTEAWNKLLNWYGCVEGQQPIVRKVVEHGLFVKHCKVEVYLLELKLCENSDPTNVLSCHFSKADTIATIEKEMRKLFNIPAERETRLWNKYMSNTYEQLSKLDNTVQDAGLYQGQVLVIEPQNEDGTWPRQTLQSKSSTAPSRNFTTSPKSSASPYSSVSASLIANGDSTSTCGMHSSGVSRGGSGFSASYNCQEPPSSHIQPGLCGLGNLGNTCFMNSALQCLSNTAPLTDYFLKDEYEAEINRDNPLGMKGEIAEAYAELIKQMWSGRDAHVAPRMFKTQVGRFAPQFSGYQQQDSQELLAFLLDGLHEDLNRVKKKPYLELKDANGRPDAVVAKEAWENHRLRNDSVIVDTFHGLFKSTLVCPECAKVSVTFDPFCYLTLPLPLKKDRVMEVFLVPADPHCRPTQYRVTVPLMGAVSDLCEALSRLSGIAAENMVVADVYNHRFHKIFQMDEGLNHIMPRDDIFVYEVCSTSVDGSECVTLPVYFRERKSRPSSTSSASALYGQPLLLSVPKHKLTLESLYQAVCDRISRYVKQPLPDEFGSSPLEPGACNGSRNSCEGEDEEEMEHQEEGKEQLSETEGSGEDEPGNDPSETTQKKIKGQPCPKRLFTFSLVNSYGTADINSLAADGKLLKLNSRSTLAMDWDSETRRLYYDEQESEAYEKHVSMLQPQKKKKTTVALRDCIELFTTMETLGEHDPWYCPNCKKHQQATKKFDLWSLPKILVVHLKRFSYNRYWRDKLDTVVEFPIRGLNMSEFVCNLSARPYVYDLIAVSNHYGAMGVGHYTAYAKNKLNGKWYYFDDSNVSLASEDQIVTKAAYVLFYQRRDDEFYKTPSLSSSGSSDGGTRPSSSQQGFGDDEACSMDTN
In short: as §1

Measured: log2 ratio of Biotin-Ahx-Ub-VS probe labelling

Chain of USP34 (Q70CQ2 whole entry, the tested form may be a part): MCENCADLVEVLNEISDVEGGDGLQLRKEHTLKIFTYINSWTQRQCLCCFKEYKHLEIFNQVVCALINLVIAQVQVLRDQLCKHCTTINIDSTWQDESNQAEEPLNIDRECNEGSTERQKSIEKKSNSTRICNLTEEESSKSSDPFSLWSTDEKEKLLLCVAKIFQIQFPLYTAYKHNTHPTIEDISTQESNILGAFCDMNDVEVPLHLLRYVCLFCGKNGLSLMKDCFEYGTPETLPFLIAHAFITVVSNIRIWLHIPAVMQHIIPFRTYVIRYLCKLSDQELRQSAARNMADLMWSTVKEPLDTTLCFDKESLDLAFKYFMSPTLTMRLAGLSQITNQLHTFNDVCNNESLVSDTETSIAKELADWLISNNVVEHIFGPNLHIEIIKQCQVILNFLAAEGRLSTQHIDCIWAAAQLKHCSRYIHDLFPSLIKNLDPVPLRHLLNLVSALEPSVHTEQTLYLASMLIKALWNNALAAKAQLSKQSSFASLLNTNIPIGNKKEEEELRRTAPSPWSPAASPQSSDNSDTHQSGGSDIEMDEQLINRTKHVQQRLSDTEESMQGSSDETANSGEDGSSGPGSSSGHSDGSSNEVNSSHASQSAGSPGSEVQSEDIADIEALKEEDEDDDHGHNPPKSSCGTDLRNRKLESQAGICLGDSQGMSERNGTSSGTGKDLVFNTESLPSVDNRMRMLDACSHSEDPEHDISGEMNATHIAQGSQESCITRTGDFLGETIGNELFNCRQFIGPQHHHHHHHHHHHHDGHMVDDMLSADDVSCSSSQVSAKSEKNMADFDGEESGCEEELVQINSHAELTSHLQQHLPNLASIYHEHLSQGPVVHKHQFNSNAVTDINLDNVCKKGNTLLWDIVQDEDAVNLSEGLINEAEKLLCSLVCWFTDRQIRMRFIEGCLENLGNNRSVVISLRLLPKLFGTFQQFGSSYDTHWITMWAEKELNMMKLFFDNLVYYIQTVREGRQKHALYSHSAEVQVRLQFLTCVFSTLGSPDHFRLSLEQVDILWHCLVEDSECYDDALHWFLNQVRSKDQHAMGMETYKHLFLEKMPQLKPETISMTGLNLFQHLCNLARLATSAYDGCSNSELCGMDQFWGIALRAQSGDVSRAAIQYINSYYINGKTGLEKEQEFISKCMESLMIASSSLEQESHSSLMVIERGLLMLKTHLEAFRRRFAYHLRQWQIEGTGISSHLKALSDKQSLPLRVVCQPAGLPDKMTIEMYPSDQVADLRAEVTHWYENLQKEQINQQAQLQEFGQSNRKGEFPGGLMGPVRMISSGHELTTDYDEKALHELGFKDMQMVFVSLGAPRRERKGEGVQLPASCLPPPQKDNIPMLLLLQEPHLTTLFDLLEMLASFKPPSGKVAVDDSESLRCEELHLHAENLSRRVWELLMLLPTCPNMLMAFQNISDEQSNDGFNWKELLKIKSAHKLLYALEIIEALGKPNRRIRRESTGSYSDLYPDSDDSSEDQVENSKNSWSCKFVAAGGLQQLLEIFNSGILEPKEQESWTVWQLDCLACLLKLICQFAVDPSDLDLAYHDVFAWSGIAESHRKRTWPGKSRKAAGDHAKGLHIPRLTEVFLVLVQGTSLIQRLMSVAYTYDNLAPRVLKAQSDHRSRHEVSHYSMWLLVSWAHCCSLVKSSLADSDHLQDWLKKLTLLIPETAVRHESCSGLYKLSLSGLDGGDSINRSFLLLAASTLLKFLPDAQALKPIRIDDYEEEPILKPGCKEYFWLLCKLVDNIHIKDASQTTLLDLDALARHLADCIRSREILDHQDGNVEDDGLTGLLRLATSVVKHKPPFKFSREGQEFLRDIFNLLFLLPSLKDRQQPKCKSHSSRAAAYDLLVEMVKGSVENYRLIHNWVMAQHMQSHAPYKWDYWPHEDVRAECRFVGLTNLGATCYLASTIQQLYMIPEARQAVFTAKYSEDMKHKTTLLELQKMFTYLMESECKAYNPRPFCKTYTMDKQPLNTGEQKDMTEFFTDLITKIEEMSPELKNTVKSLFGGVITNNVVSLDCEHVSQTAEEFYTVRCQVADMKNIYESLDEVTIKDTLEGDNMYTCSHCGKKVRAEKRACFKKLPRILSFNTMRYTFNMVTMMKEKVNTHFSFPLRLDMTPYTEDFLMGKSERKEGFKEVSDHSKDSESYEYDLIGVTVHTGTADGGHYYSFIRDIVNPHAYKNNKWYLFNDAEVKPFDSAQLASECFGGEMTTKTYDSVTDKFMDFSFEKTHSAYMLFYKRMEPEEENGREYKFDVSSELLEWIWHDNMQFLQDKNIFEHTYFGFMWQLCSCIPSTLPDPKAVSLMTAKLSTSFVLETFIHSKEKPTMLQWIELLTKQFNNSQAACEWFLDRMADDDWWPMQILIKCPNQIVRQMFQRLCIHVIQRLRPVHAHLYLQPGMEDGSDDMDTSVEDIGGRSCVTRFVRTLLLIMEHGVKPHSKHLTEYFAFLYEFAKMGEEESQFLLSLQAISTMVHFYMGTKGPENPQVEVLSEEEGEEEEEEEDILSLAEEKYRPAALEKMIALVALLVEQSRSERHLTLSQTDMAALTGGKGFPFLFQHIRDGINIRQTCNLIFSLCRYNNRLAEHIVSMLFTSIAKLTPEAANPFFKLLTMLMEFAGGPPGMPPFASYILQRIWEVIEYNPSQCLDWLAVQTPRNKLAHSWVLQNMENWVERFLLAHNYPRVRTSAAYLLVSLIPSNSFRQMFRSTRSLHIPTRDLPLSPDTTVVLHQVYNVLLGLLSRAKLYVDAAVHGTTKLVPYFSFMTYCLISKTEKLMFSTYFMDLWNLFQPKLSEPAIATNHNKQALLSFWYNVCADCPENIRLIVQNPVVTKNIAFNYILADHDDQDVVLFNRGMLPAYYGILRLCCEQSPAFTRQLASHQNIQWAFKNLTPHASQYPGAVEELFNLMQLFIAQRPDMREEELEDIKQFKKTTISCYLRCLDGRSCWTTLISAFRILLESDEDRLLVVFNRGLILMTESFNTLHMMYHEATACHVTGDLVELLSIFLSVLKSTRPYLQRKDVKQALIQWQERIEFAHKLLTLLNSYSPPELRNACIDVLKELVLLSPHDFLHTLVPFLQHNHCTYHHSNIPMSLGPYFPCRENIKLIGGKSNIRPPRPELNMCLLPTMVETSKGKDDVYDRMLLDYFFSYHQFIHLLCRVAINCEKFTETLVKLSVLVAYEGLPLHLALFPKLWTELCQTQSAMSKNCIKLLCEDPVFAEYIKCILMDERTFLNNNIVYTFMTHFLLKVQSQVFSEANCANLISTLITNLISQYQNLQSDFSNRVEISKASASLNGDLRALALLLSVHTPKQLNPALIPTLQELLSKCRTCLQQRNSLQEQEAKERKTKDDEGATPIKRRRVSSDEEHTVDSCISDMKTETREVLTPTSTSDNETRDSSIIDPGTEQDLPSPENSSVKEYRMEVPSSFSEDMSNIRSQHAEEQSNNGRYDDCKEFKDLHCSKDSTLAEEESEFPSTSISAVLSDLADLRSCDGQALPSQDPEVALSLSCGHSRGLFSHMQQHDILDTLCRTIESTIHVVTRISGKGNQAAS

COCC[C@@H](NC(=O)CCl)c1ccccc1
inactive: [1] -0.0495 | [2] -0.11 | [3] 0.0786 | [4] -0.0498 | [5] 0.0432
